Test results reported in PubChem BioAssay.
For part of these data: Potency and affinity values are given separately. Results filed as inconclusive are left out. Activity calls are given as the source filed them.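 How the source made its calls, unless noted: active means fitted dose curve reaches 40% lysis signal rise at or below the highest valid concentration tested for that sample; inconclusive means flat fit between 30% and 70%, or poor curve fit; inactive means signal falls, stays flat within 30%, or no crossing.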

Key:
[1] = small molecules captured by biotinylated probe aFSTL3 – biochemical, small-molecule microarray, fluorescence 635/667, stem cell growth factor project, primary screen (AID 1064); details: higher = more signal;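 further: measures binding of the biotinylated anti-FSTL3 antibody to printed compounds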
[2] = binders from COS7 lysate, DM2A8 probe, primary screen, torsin A project, cell lysate, small-molecule microarray, fluorescence 635/667 (AID 1065); details: higher = more signal, COS7 lysate expressing mutant human TOR1A
[3] = small molecules captured by biotinylated probe aFGF2 – biochemical, small-molecule microarray, fluorescence 635/667, stem cell growth factor project, primary screen (AID 1067); details: higher = more signal;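 further: measures binding of biotinylated aFGF2 protein to printed compounds on slides; z-score merges feature fluorescence and signal-to-noise across triplicate slides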
[4] = small molecules captured by biotinylated probe aFGF10 – biochemical, small-molecule microarray, fluorescence 635/667, stem cell growth factor project, primary screen (AID 1071); details: higher = more signal;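 further: score merges 667 nm spot intensity and signal to noise from triplicate slides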
[5] = target: Neurogenic locus notch homolog protein 2 (Homo sapiens) (UniProt Q04721); test: small molecules binding Notch2 protein – biochemical, small-molecule microarray, 635 nm fluorescence, stem cell growth factors, primary screen (AID 1073); details: higher = more signal
Sequence of Neurogenic locus notch homolog protein 2 (Homo sapiens) (Q04721 whole entry, looked up, canonical isoform): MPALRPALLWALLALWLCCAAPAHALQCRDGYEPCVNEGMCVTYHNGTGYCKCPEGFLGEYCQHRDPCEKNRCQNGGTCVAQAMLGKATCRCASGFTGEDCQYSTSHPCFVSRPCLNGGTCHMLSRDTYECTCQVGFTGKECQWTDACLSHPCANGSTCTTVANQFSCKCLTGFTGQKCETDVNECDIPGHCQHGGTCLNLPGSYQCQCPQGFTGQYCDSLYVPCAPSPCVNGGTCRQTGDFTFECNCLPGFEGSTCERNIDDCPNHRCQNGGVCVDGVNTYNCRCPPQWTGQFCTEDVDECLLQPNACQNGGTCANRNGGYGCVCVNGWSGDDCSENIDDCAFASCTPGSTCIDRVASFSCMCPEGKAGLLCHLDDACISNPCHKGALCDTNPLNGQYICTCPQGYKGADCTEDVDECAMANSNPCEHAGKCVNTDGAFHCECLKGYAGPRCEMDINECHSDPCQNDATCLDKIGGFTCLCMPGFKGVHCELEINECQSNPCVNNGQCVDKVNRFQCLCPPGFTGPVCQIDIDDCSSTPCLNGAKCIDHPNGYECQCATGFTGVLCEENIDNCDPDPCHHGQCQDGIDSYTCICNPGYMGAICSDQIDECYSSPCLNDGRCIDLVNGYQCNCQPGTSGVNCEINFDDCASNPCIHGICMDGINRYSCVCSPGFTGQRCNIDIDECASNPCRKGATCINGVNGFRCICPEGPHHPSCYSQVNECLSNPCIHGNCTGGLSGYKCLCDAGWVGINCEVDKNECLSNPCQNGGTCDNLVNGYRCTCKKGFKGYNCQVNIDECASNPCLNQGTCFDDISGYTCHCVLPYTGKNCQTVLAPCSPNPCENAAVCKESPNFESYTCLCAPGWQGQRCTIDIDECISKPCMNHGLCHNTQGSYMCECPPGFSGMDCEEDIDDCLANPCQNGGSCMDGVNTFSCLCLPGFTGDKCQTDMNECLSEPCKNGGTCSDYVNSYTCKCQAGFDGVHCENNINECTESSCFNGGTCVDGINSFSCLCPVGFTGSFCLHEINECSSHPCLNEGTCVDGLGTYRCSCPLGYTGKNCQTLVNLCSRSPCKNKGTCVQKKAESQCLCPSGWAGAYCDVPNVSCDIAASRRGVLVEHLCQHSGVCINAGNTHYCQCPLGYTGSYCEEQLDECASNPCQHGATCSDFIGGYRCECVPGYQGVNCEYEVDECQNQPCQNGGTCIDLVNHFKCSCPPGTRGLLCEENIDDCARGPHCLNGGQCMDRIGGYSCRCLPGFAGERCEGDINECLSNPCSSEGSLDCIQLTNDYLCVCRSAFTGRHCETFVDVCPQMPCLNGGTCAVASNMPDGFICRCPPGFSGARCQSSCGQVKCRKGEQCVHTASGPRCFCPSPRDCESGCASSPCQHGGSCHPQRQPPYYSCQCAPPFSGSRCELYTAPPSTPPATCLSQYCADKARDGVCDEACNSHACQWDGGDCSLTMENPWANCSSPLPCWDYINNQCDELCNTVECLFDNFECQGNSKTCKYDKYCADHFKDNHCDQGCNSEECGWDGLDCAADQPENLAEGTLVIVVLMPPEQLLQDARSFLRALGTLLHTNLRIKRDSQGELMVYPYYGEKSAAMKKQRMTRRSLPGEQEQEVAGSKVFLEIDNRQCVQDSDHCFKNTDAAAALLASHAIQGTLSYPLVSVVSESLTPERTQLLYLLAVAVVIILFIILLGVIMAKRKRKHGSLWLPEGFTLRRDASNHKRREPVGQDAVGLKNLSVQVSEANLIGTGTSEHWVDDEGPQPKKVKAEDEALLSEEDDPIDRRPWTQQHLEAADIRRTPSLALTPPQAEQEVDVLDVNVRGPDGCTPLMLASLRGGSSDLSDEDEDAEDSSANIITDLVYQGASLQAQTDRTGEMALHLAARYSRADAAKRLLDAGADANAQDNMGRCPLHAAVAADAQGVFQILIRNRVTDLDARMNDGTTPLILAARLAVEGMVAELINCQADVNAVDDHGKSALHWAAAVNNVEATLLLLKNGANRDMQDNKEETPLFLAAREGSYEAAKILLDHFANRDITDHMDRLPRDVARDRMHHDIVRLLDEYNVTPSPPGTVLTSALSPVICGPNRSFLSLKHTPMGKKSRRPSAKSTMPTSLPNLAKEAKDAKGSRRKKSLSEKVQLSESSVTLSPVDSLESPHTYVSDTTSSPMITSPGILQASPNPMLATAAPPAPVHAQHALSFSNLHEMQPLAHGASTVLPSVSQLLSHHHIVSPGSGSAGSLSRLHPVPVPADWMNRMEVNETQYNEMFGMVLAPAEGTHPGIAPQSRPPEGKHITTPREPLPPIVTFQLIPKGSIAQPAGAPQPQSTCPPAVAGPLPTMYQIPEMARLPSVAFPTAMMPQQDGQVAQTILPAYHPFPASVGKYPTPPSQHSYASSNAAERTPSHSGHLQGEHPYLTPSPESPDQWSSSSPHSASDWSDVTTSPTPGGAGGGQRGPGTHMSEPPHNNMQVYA

[6] = target: Pro-neuregulin-1, membrane-bound isoform (Homo sapiens) (UniProt Q02297); test: small molecules binding neuregulin-1 protein – biochemical, small-molecule microarray, fluorescence 635/667, psychiatric disease protein project, primary screen (AID 1075); details: NRG1 binding, 635 nm fluorescence, higher = more signal;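 further: score combines 667 nm spot fluorescence with signal to noise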
Sequence of Pro-neuregulin-1, membrane-bound isoform (Homo sapiens) (Q02297 whole entry, looked up, the tested form may be a part, canonical isoform): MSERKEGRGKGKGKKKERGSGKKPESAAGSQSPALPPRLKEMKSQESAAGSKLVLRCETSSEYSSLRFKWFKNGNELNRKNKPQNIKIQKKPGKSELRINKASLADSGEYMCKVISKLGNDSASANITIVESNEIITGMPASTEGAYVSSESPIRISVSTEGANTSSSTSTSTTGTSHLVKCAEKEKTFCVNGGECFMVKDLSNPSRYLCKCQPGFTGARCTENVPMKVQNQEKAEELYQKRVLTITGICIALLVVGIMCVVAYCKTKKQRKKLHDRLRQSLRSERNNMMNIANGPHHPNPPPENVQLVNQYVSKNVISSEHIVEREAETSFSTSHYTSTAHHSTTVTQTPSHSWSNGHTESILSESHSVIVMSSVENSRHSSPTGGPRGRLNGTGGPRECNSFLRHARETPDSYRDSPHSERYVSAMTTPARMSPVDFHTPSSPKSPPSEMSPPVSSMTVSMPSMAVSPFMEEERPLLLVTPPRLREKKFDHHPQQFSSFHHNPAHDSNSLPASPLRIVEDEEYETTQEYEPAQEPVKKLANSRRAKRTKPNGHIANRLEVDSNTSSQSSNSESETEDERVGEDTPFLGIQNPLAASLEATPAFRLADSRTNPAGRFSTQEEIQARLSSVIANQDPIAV

[7] = system: Neuregulin-1 EGF-like domain; test: small molecules binding NRG1 EGF domain – biochemical, small-molecule microarray, 635 nm fluorescence, primary screen (AID 1081); details: higher = more signal;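 further: binding of the protein to compounds printed on small-molecule microarray slides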
[8] = FRG1 expression reporter modulators in myotubes – cell-based, C2C12 myotubes, firefly/Renilla luciferase, luminescence, FRG1 inhibition for FSHD, primary screen (AID 1084); details: FRG1 promoter luciferase, higher = more signal, called active from +8 up or from −8 down
[9] = small molecules captured by biotinylated probe aFST – biochemical, small-molecule microarray, fluorescence 635/667, stem cell growth factor project, primary screen (AID 1086); details: higher = more signal;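 further: score merges 667 nm fluorescence with signal-to-noise of each printed compound spot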
[10] = binders of probe aHhip on microarray, primary screen, stem cell growth factor project, biochemical, small-molecule microarray, fluorescence 635/667 (AID 1087); details: higher = more signal;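 further: score merges spot fluorescence at 667nm with spot signal to noise ratio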
[11] = system: PRMT1 (protein arginine N-methyltransferase 1); test: small molecules binding arginine methyltransferase PRMT1 – biochemical, small-molecule microarray, 635 nm fluorescence, primary screen (AID 1088); details: higher = more signal;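 further: binding of Prmt1 protein to compounds spotted on small-molecule microarray slides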
[12] = growth effects on S. cerevisiae YJM789 – YJM789 clinical isolate, OD600, 24 h, basal, primary screen (AID 1089); details: higher = more signal, called active from +8 up or from −8 down;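 further: growth of clinical yeast isolate S. cerevisiae YJM 789 seeded 1000 cells per well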
[13] = S. pombe growth modifiers, basal conditions – strain 972, OD600, 24 h, no modulator, primary screen (AID 1090);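 further: basal condition with compound alone and no growth modifier present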; details: S. pombe 972 growth, higher = more signal, called active from +8 up or from −8 down
[14] = budding yeast growth modifiers under rapamycin – strain BY4716, OD600, 96 h, primary screen (AID 1091); details: S. cerevisiae BY4716 + rapamycin, higher = more signal, called active from +8 up or from −8 down
[15] = target: Torsin-1A-interacting protein 2 (Homo sapiens) (UniProt Q8NFQ8); test: small molecules binding lysate-expressed LULL1 – cell lysate, human LULL1 lysate, 635/667 nm fluorescence, primary screen (AID 1092); details: small-molecule microarray, hLULL1 lysate binding, 635 nm fluorescence; higher = more signal;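 further: probe is lysate of COS7 cells overexpressing human LULL1; score merges per-feature 667 nm fluorescence with signal-to-noise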
Sequence of Torsin-1A-interacting protein 2 (Homo sapiens) (Q8NFQ8 whole entry, looked up): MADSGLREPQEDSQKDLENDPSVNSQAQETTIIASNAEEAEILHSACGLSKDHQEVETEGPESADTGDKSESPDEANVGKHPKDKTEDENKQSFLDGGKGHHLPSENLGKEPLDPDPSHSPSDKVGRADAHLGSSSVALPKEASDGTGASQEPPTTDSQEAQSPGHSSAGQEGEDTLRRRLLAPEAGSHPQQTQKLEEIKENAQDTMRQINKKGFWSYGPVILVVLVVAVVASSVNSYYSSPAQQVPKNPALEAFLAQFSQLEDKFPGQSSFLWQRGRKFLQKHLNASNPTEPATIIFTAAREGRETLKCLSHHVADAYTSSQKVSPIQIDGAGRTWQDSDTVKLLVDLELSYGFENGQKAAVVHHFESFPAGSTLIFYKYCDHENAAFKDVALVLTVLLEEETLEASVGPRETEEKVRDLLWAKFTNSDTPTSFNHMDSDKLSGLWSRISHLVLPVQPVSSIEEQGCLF

[16] = optical density change of DRC41 E. coli – strain DRC41, OD650, 24 h, E. coli filamentation project, primary screen (AID 1093);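 further: MC1000 strain lacking acrAB efflux and sulA so SOS filamentation is blocked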; details: E. coli DRC41 growth, higher = more signal, called active from +8 up or from −8 down
[17] = probe aLefty2 binding to arrayed compounds – biochemical, biotinylated probe, 635/667 nm fluorescence, primary screen (AID 1094); details: small-molecule microarray, higher = more signal;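 further: score merges spot fluorescence near 667 nm with spot signal-to-noise ratio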
[18] = fungal growth arrest, C. neoformans – Alamar Blue, cherry-picks, dose response (AID 686998;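 active means falling signal with fitted half-maximal potency no higher than twice the top valid tested dose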); details: Cryptococcus neoformans growth, 24 h; series mostly up to 35 µM
[19] = C. neoformans lysis by adenylate kinase leakage – AK release luminescence, cherry-picks, dose response (AID 687000); details: 4 h, 100% = twice the neutral-control signal; series mostly up to 15 µM;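 further: luminescent detection of adenylate kinase leaking from lysed yeast; 0% = median neutral control signal and 100% = double that signal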
[20] = viability loss in HepG2 hepatoma cells – cell-based, cherry-picks, set 2, cytotoxicity control, dose response (AID 687002;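 active means a dose-response fit showing signal loss, with half-maximal concentration no higher than twice the top tested dose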); details: ATP luminescence (CellTiter-Glo), 48 h; series mostly up to 26 µM

SMILES | composite z-score [1] | composite z-score [2] | composite z-score [3] | composite z-score [4] | composite z-score [5] | composite z-score [6] | composite z-score [7] | z-score [8] | composite z-score [9] | composite z-score [10] | composite z-score [11] | z-score [12] | z-score [13] | z-score [14] | composite z-score [15] | z-score [16] | composite z-score [17] | outcome [18] | outcome [19] | outcome [20]
O=C1O[C@H](c2ccccc2)[C@H](c2ccccc2)N2[C@H]1[C@@H](C(=O)Nc1nc3ccccc3s1)[C@]1(C(=O)Nc3ccc(C#CCCO)cc31)[C@H]2c1ccccc1OCCO | -0.246 | 1.25 | -0.038 | 0.502 | 1.35 | 1.69 | 1.06 | -1.51 (inactive) | 0.599 | 0.0757 | 1.47 | 0.764 (inactive) | -1.98 (inactive) | 2.62 (inactive) | 2.85 | 2.96 (inactive) | 0.0459 |  |  | 
CC(C)[C@@H](C(=O)O)n1cc(-c2ccccn2)nn1 | 0.22 | 0.424 | -0.378 | 0.458 | 0.537 | 0.419 | 0.961 | 0.0328 (inactive) | 0.659 | 0.0274 | 0.575 | 0.0655 (inactive) | -0.477 (inactive) | -0.353 (inactive) | 0.88 | 1.99 (inactive) | -0.378 |  |  | 
[N-]=[N+]=NCc1ccccc1C[C@]1(C(=O)NCc2ccccc2)N=C(c2ccc(OCCCO)cc2)O[C@H]1c1ccccc1 | 1.45 | 1.21 | 0.135 | 0.17 | 1.15 | 0.994 | 0.97 | -2.74 (inactive) | 0.407 | -0.224 | 0.544 | 2.2 (inactive) | 2.85 (inactive) | 35.5 (active) | 2.47 | 1.85 (inactive) | 0.52 |  |  | 
COCCCNC(=O)[C@@]1(CCS(=O)(=O)c2ccccc2)N=C(c2ccc(OCCCO)cc2)O[C@H]1c1ccccc1CN=[N+]=[N-] | 1.06 | 0.865 | 0.331 | 1.12 | 1.25 | 1.01 | 1.22 | -0.891 (inactive) | 1.25 | 0.0515 | 1.54 | -1.61 (inactive) | -1.21 (inactive) | 0.468 (inactive) | 2.65 | 2.4 (inactive) | 0.568 |  |  | 
C=C1C=C(Br)C2(OCCCO2)[C@H]2OC12 (stereo partly specified) | -0.199 | 0.249 | -0.128 | 0.325 | -0.175 | -0.188 | -0.221 | 1.04 (inactive) | 0.206 | 0.0274 | -0.83 | -0.23 (inactive) | -0.54 (inactive) | 0.405 (inactive) | -0.38 | 0.294 (inactive) | -0.116 |  |  | 
CC(C)[Si](C#C[Si](C(C)C)(C(C)C)C(C)C)(O[C@H](C)c1cn([C@H](C)c2ccccc2)nn1)C(C)C | -0.248 | 0.15 | -0.0402 | 0.357 | 0.814 | 0.3 | 0.528 | -1.64 (inactive) | 0.25 | -0.132 | 1.18 | -1.22 (inactive) | -2.35 (inactive) | -1.4 (inactive) | 1.11 | 0.723 (inactive) | 0.0137 |  |  | 
C[C@@H]1CN([C@@H](C)CO)C(=O)Cc2cc(NC(=O)Nc3cccc4ccccc34)ccc2O[C@@H]1CN(C)S(=O)(=O)c1cccs1 |  |  |  |  |  |  |  |  |  |  |  |  |  |  |  |  |  | inactive | inactive | inactive
C=C(COC)C(=O)CC[C@H](OC(=O)c1cccnc1)c1cccc(OCCO)c1 | 0.822 | 1.9 | 0.119 | 0.833 | -0.381 | -0.318 | 0.0423 | 0.0417 (inactive) | 0.331 | 0.503 | 1.36 | 1.25 (inactive) | -0.231 (inactive) | 1.56 (inactive) | 0.241 | 1.18 (inactive) | 0.649 |  |  | 
O=C1c2ccccc2[C@](Cc2ccccc2I)(C(=O)O)[C@H](c2ccc(CO)cc2)N1Cc1ccccc1Cl | 0.668 | 0.651 | -0.0301 | 0.0635 | 0.268 | 0.955 | 0.819 | 0.17 (inactive) | 0.43 | -0.0994 | 1.21 | -0.818 (inactive) | -1.53 (inactive) | -1.19 (inactive) | 1.82 | 1.13 (inactive) | 0.0678 |  |  | 
CC(C)N1CC=CC23O[C@@H]4/C=C\CCCOC(=O)C4[C@H]2C(=O)N(CCCO)[C@@H]3C1=O (stereo partly specified) | 0.495 | 2.3 | -0.01 | 0.215 | -0.615 | 0.0034 | 1.14 | 1 (inactive) | -0.623 | -0.374 | -0.78 | 0.759 (inactive) | -0.76 (inactive) | 0.752 (inactive) | 2.15 | 1.77 (inactive) | -0.221 |  |  | 
